The values that follow come from PubChem BioAssay (Tox21).

SMILES strings stand for the structures. Records with an inconclusive call do not appear. A number with no mark means an inactive call. Activity calls are given as the source filed them. The call rests on the fitted dose curve; in most records, active means well fitted cell-killing curve with a large enough effect in the repeat runs; inconclusive means weak or mixed curves, or effect the other way; inactive means flat fitted curve, though single readings scatter.
On the % scale 0 is the no-effect control and ±100 the full control effect.

A short description of the experiment: qHTS assay to identify small molecule that activate the aryl hydrocarbon receptor (AhR) signaling pathway - cell viability counter screen (AID 743086).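 Further: HepG2 liver cells carrying the AhR DRE luciferase reporter; nearly all actives have a fitted effect of over 45% in size.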 To be noted: HepG2-AhR-luc viability, CellTiter-Fluor, 24 h; series mostly up to 70.3 µM; viability change, negative = cytotoxic: at the top concentration. The source says: U.S. Tox21 Program National Center for Advancing Translational Sciences [NCATS] NIH Chemical Genomics Center [NCGC] U.S. Environmental Protection Agency [EPA] National Institutes of Environmental Health Sciences [NIEHS] National Toxicology Program [NTP] U.S. Food and Drug Administration [FDA] Tox21 Assay overview: The Aryl hydrocarbon Receptor (AhR), a member of the family of basic helix-loop-helix transcription factors, is crucial to adaptive responses to environmental changes. AhR mediates cellular responses to environmental pollutants such as aromatic hydrocarbons through induction of phase I and II enzymes but also interacts with other nuclear receptor signaling pathways A cell based HepG2-AhR-luc assay (HG2L7.5c1 cell line, developed by Dr. Michael S. Denison, University of California at Davis) was used to assess the activation of AhR. HepG2 (human hepatocellular carcinoma) cells were stably transfected with an Ah receptor-responsive firefly luciferase reporter gene plasmid containing 20 dioxin responsive elements and luciferase reporter gene. Increased luciferase activity can be used to identify the compounds that induce AhR activation. The cytotoxicity of the compounds screened against the HepG2-AhR-luc cell line was tested in parallel by measuring the cell viability using CellTiter-Fluor assay in the same wells.
Tox21 Assay Protocol Summary: 4000 cells in 5 uL/well were dispensed into white wall/solid bottom 1536-well plates using a Multidrop Combi (Thermo Fisher Scientific Inc., Waltham, MA) dispenser. After the assay plates were incubated at 37C for 5 h, 23 nL of compound or DMSO vehicle was transferred to the assay plates by a pintool station (Kalypsys, San Diego, CA). The plates were incubated at 37C for 24 hr. For cell viability measurement, 1 ul/well of CellTiter-Fluor reagent (Promega, Madison, WI) was added into the assay plates using a Flying Reagent Dispenser (FRD) (Aurora Discovery, CA),and then the assay plates were incubated at 37C for 30 min. The fluorescence intensity in the plates was measured using a ViewLux plate reader (PerkinElmer, Shelton, CT), followed by the addition of 4 uL of ONE-Glo Luciferase Assay reagent (Promega) using an FRD (Aurora Discovery). After the assay plates were incubated at room temperature for 30 min, luminescence intensity was measured using a ViewLux plate reader (Perkin Elmer).
A general note: qHTS replaces the single test concentration by a dilution series.
On to `COCCOCCOCCOC`, for which the “viability change, negative = cytotoxic” value was 12.4%.

In the case of `NS(=O)(=O)c1ccccc1OC(F)(F)F`, the “viability change, negative = cytotoxic” value was 0.586%.

Regarding `CCCCCCCC/C=C\CCCCCCCC(=O)OC[C@@H](O)[C@H]1OC[C@H](O)[C@H]1O`, the Potency entry was “inactive”.

On to `C=COCCOCCOC=C`, for which the “viability change, negative = cytotoxic” value was -1.71%.

For `CNC(=O)C(c1ccccc1)c1ccccc1`, the “viability change, negative = cytotoxic” value was -0.703%.

As to `CC(C)COC(=O)CCCCC(=O)OCC(C)C`, the “viability change, negative = cytotoxic” value is -5.23%.

`O=c1[nH]c(=O)c2ccccc2o1`: the “viability change, negative = cytotoxic” value was 3.71%.

For `CC(=O)OC(C)(C)Cc1ccccc1`, the “viability change, negative = cytotoxic” value was -3.63%.

Take `Cc1cc(O)c2c(c1)C(=O)c1cccc(O)c1C2=O`: the “viability change, negative = cytotoxic” value is -7.3%.

As for `CC(C)CCC(=O)CCC(C)C`, the “viability change, negative = cytotoxic” value was 10.9%.

With `CC(C)C(=O)c1ccccc1`, the “viability change, negative = cytotoxic” value was 9.65%.

In the case of `O=CO`, the viability change, negative = cytotoxic was -0.0332% [at 8.47 µM].

For `CNC(=O)NC`, the “viability change, negative = cytotoxic” value was 4.55% [at 95 µM].

`NC(=O)NC(=O)Cc1ccccc1`: the “viability change, negative = cytotoxic” value was -3.43%.

Regarding `Cc1ccc(S(=O)(=O)NC(=O)NC2CCCCCCC2)cc1`, the “viability change, negative = cytotoxic” value was 13.1%.

Regarding `N#CCCOCCOCCC#N`, the “viability change, negative = cytotoxic” value is -0.425%.

Consider `O=C1c2ccccc2-c2ccccc21`, for which the “viability change, negative = cytotoxic” value was 4.4% [at 95 µM].

Take `Nc1ccc(S(=O)(=O)NC(=O)c2ccccc2)cc1`: the “viability change, negative = cytotoxic” value is -1.49% [at 32.5 µM].

Turning to `CN[C@@H]1[C@@H](O)[C@@H](O[C@@H]2[C@H](O)[C@H](O[C@H]3OC(CN)=CC[C@H]3N)[C@@H](N)C[C@H]2N)OCC1(C)O` (stereo not given in full), the “viability change, negative = cytotoxic” value was 6.19%.

Turning to `BrC/C=C/CBr`, the “viability change, negative = cytotoxic” value was 8.24% [at 32.5 µM].

As for `CCCCCCCCCCCCCCCC(=O)NCCO`, the “viability change, negative = cytotoxic” value is 10.7%.

Consider `CCCCCC1CCCC(=O)O1` (stereo not given), for which the “viability change, negative = cytotoxic” value was 8.22%.

As to `C[CH2][Ge]([Cl])([CH2]C)[CH2]C`, the “viability change, negative = cytotoxic” value is 1.32% [at 95 µM].

`Cc1c(C(C)C)c(=O)n(-c2ccccc2)n1C`: the “viability change, negative = cytotoxic” value was 15%.

In the case of `O=C1NC2NC(=O)NC2N1` (stereo not given), the “viability change, negative = cytotoxic” value is 14.3%.

Turning to `CC(C)(CO)[C@@H](O)C(=O)NCCCO`, the “viability change, negative = cytotoxic” value was 7.86%.

With `C1=CCC(c2ccccc2)CC1` (stereo not given), the “viability change, negative = cytotoxic” value is 14.9%.

For `COc1ccc(OC)c(NC(=O)CC(C)=O)c1`, the “viability change, negative = cytotoxic” value is 16.9%.

For `C1CCN2C[C@@H]3C[C@@H](CN4CCCC[C@@H]34)[C@H]2C1`, the “viability change, negative = cytotoxic” value is -4.94% [at 32.5 µM].

Take `CC(=O)Nc1ccc(C)cc1`: the “viability change, negative = cytotoxic” value is -6.22%.

In the case of `Nc1ccc(/C=C/c2ccc(N)cc2S(=O)(=O)O)c(S(=O)(=O)O)c1`, the “viability change, negative = cytotoxic” value is -2.33%.

In the case of `CC(C)CCCC(C)CC=O` (stereo not given), the “viability change, negative = cytotoxic” value was -1.01%.

Regarding `COc1ccc(NS(=O)(=O)c2ccc(N)cc2)nn1`, the “viability change, negative = cytotoxic” value was -18.8% [at 32.5 µM].

As to `CC(C)(C)c1ccc(C=O)cc1`, the “viability change, negative = cytotoxic” value is -11%.

As to `CO[Si](CCCCl)(OC)OC`, the “viability change, negative = cytotoxic” value is 3.39%.

For `CCCCC(CC)C(=O)OC(C)C` (stereo not given), the “viability change, negative = cytotoxic” value was 15.6%.

`O=C(COCCOCCOCC(=O)Nc1c(I)cc(I)c(C(=O)O)c1I)Nc1c(I)cc(I)c(C(=O)O)c1I`: the “viability change, negative = cytotoxic” value was 6.97%.

Consider `C=CCOC(=O)c1ccc(C(=O)OCC=C)c(C(=O)OCC=C)c1`, for which the “viability change, negative = cytotoxic” value was -4.28%.

On to `CCCCCC1Nc2cc(C(F)(F)F)c(S(N)(=O)=O)cc2S(=O)(=O)N1` (stereo not given), for which the “viability change, negative = cytotoxic” value is 4.55%.

For the molecule `COCC(=O)Nc1c(I)c(C(=O)NCC(O)CO)c(I)c(C(=O)N(C)CC(O)CO)c1I` (stereo not given), the “viability change, negative = cytotoxic” value is 0.88% [at 32.5 µM].
